Laboratory results: PubChem BioAssay
Calls of active or inactive are those of the source. Unless noted, how the calls were made is not given here.

What was measured:
[1] = system: Wnt5a (protein binding on small-molecule microarray); experiment: Wnt5a binders on small-molecule microarray, primary screen, biophysical, 635/667 nm fluorescence (AID 1142); conditions: 635 nm fluorescence, higher = more signal;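 further: fluorescence read at 667 nm with signal to noise per printed feature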
[2] = cell viability in Huh7 cells, primary screen, cytotoxicity control for HCV replication inhibitor project, CellTiter-Glo luminescence, basal, 48 h (AID 1143); conditions: Huh7 HCV replicon, higher = more signal, called active from +8 up or from −8 down;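 further: Huh7 hepatoma cells carrying a hepatitis C replication reporter with no stimulus; test concentration not given here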
[3] = P. aeruginosa biofilm formation inhibitors, primary screen, PAO1 strain, BacTiter-Glo luminescence, LB-PBS (AID 1144); conditions: 12 h, higher = more signal
[4] = CREB reporter modulators without forskolin, primary screen, cell-based, PC12, CRE-LacZ reporter, unstimulated (AID 1145); conditions: no forskolin, luminescence, 4.5 h, higher = more signal, called active from +8 up or from −8 down
[5] = CREB reporter modulators under forskolin, primary screen, cell-based, PC12, CRE-LacZ reporter, forskolin-stimulated (AID 1146); conditions: luminescence, 4.5 h, higher = more signal, called active from +8 up or from −8 down;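 further: PC12 cells with 6xCRE LacZ reporter stimulated by forskolin 10 µM; beta-galactosidase reporter signal reflecting CREB driven transcription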
[6] = target: Streptavidin (Streptomyces avidinii) (UniProt P22629); experiment: streptavidin binders on small-molecule microarray, primary screen, artefact control for SMM compound annotation, biophysical, 635/667 nm fluorescence (AID 1147); conditions: streptavidin binding, higher = more signal;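 further: signal reflects streptavidin binding to arrayed compounds as a control protein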
[7] = small-molecule binders of probe aInhba, primary screen, biochemical, small-molecule microarray, 635/667 nm fluorescence (AID 1148); conditions: higher = more signal;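 further: score merges 667nm spot fluorescence with signal-to-noise for antibody binding to printed compounds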
Torsin-1A (Homo sapiens) [8] = target: Torsin-1A (Homo sapiens) (UniProt O14656); experiment: torsin A binders from cell lysate, primary screen, small-molecule microarray, wild-type, 635/667 nm (AID 1149); conditions: COS7 hTOR1A-WT lysate, 635 nm fluorescence, higher = more signal
Torsin-1A (Homo sapiens) [9] = target: Torsin-1A (Homo sapiens) (UniProt O14656); experiment: small-molecule binders of mutant TOR1A in lysate, primary screen, cell lysate, small-molecule microarray, COS7 lysate, 635/667 nm fluorescence (AID 1150); conditions: COS7 hTOR1A mutant lysate, 635 nm fluorescence, higher = more signal;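 further: score pools 667 nm emission and signal to noise measuring lysate protein binding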
[10] = system: Sonic hedgehog protein (Shh); experiment: small-molecule binders of Shh protein, primary screen, biochemical, small-molecule microarray, 635/667 nm fluorescence (AID 1151); conditions: small-molecule microarray binding, 635 nm fluorescence; higher = more signal;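 further: Shh protein binding to compounds spotted on small-molecule microarray slides; score combines spot fluorescence intensity with signal-to-noise across triplicate slides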
[11] = E. coli DRC41 culture turbidity changes, primary screen, E. coli filamentation inducer project, strain DRC41, OD650, 48 h (AID 1152);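 further: E. coli MC1000 strain DRC41 lacking acrAB efflux pump and sulA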; conditions: E. coli DRC41 (acrAB sulA), higher = more signal, called active from +8 up or from −8 down
[12] = small-molecule binders of probe aLefty1, primary screen, biochemical, small-molecule microarray, 635/667 nm fluorescence (AID 1153); conditions: higher = more signal;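 further: score merges spot fluorescence with signal-to-noise ratio from the scanned slide images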
[13] = PSAC antagonists in infected red cells, primary screen, cell-based, P. falciparum Indochina, OD700, 1 h (AID 1154); conditions: P. falciparum Indochina infected RBC osmotic lysis, higher = more signal, called active from +8 up or from −8 down
[14] = PSAC antagonists in infected red cells, primary screen, cell-based, P. falciparum Indochina, OD700, 2 h (AID 1155);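 further: lysis reports solute entry through the parasite surface anion channel PSAC; channel blockers reduce lysis of infected cells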; conditions: P. falciparum Indochina infected erythrocytes, osmotic lysis OD700; higher = more signal, called active from +8 up or from −8 down
[15] = osmotic lysis modulators in infected erythrocytes, primary screen, PSAC antagonist project, cell-based, P. falciparum Indochina, OD700, 3 h (AID 1156); conditions: higher = more signal, called active from +8 up or from −8 down
[16] = PSAC antagonists in infected red cells, primary screen, cell-based, P. falciparum Indochina, OD700, 18 h (AID 1157); conditions: P. falciparum Indochina infected erythrocytes, osmotic lysis OD700, 18 h; higher = more signal, called active from +8 up or from −8 down
[17] = modulators of S6 phosphorylation in cells, primary screen, cell-based, A549, cytoblot, luminescence, serum-stimulated (AID 1158); conditions: A549 phospho-S6 cytoblot, 5 h, higher = more signal;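 further: serum-stimulated A549 lung adenocarcinoma cells; signal is phosphorylated S6 detected by cytoblot immunostaining with HRP secondary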
[18] = target: NADPH oxidase 2 (Homo sapiens) (UniProt P04839); experiment: NOX2-dependent H2O2 signal modulators, primary screen, NOX inhibitor project, cell-based, HEK293-NOX2, PMA-stimulated, Amplex Red fluorescence (AID 1159); conditions: 45 min, higher = more signal, called active from +8 up or from −8 down; further: test concentration not given here
[19] = target: NADPH oxidase 4 (Homo sapiens) (UniProt Q9NPH5); experiment: NOX4-dependent H2O2 signal modulators, primary screen, NOX inhibitor project, cell-based, HEK293-NOX4, tetracycline-induced, Amplex Red fluorescence (AID 1160); conditions: 45 min, higher = more signal, called active from +8 up or from −8 down
[20] = target: NADPH oxidase 5 (Homo sapiens) (UniProt Q96PH1); experiment: NOX5-dependent H2O2 signal modulators, primary screen, NOX inhibitor project, cell-based, HEK293-NOX5, Amplex Red fluorescence (AID 1161); conditions: HEK293-NOX5, ionomycin, 45 min, higher = more signal
Chain of NADPH oxidase 5 (Homo sapiens) (Q96PH1 whole entry, looked up): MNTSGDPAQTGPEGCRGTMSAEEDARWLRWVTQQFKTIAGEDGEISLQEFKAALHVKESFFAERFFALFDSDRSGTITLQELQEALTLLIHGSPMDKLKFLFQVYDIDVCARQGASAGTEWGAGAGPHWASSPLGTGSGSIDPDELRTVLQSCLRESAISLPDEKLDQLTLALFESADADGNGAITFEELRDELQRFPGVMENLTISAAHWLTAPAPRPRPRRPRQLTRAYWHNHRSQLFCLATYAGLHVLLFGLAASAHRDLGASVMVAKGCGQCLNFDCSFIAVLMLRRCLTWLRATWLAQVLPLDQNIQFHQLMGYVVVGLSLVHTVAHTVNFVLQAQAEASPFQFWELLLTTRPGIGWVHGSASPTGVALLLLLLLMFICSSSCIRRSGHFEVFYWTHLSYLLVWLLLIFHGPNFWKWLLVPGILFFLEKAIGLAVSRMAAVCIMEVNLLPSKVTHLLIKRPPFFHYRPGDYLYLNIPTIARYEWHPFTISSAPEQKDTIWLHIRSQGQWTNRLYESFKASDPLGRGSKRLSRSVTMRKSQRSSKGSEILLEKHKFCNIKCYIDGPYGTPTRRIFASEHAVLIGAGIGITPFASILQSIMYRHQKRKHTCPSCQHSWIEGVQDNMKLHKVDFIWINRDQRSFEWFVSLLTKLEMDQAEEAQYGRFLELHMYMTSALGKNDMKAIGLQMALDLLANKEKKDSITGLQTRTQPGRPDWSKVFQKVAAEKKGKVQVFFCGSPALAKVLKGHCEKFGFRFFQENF

Chain of NADPH oxidase 4 (Homo sapiens) (Q9NPH5 whole entry, looked up): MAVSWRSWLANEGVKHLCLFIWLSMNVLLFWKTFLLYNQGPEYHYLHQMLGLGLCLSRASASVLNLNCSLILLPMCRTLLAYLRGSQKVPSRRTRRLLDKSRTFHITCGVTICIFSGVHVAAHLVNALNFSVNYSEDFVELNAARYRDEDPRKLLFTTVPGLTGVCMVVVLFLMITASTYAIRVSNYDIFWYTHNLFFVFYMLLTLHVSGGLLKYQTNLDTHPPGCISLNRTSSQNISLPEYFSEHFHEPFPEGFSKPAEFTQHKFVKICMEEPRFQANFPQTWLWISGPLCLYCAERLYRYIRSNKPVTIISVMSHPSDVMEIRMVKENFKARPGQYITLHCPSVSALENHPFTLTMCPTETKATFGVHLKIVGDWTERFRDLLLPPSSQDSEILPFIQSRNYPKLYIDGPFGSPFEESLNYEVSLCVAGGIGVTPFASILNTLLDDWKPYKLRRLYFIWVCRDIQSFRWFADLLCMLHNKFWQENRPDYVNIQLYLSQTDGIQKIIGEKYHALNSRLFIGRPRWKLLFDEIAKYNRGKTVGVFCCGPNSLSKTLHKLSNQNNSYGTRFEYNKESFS
Chain of Torsin-1A (Homo sapiens) (O14656 whole entry, looked up): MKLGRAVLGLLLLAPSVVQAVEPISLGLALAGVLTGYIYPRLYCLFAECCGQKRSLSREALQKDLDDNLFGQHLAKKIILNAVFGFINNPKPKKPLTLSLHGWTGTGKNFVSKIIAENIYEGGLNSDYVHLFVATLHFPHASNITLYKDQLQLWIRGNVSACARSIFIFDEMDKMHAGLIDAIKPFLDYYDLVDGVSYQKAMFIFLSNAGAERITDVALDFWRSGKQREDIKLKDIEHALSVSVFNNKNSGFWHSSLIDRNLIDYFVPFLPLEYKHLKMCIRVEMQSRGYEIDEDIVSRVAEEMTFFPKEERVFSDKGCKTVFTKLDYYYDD
Chain of NADPH oxidase 2 (Homo sapiens) (P04839 whole entry, looked up): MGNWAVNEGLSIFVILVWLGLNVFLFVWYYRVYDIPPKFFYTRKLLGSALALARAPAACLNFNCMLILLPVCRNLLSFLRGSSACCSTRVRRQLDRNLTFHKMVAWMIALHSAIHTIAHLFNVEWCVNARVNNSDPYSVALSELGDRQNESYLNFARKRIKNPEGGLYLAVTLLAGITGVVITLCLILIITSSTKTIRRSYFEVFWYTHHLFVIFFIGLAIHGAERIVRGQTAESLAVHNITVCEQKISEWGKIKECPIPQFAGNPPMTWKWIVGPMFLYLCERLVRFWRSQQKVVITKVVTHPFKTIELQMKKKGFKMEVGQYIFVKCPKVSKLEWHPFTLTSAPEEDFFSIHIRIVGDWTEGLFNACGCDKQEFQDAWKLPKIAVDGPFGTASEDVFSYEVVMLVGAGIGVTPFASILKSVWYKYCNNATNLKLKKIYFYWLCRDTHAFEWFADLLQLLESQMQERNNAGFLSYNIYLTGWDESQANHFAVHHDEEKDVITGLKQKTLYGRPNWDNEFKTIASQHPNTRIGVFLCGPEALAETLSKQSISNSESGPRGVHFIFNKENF
Chain of Streptavidin (Streptomyces avidinii) (P22629 whole entry, looked up): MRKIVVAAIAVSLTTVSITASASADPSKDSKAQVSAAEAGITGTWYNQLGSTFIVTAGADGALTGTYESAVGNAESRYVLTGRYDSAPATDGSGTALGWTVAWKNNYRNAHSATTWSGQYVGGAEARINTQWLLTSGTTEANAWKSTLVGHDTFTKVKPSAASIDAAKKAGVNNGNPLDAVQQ

SMILES	composite z-score [1]	z-score [2]	z-score [3]	z-score [4]	z-score [5]	composite z-score [6]	composite z-score [7]	composite z-score (Torsin-1A (Homo sapiens) [8])	composite z-score (Torsin-1A (Homo sapiens) [9])	composite z-score [10]	z-score [11]	composite z-score [12]	z-score [13]	z-score [14]	z-score [15]	z-score [16]	z-score [17]	z-score [18]	z-score [19]	z-score [20]
COc1ccc(O[C@H]2C=C[C@@H](c3ccccc3)O[C@@H]2COC(=O)CCC(C)=NO[C@@H]2O[C@H](COC(C)=O)[C@@H](OC(C)=O)[C@H](OC(C)=O)[C@H]2OC(C)=O)cc1	0.0276	-0.178 (inactive)	-0.333 (inactive)	2.85 (inactive)	0.847 (inactive)	0.484	-0.106	0.495	0.21	0.918	0.37 (inactive)	-0.019	1.73 (inactive)	0.583 (inactive)	1.1 (inactive)	0.539 (inactive)	-1.01	1.08 (inactive)	1.75 (inactive)	0.222
CO[C@@H]1C=CCC(=O)N[C@@H](C)C(=O)OC[C@@H](OC)[C@H](C)CCCC(=O)OC[C@H]1C	0.122	-0.468 (inactive)	-0.499 (inactive)	-0.808 (inactive)	0.0561 (inactive)	0.253	-0.101	3.16	2.84	1.71	0.0058 (inactive)	0.0816	-1.15 (inactive)	-1.22 (inactive)	-0.683 (inactive)	-2.43 (inactive)	-0.417	0.57 (inactive)	0.957 (inactive)	0.645
O=C1CCCC=C1C(O)CCCCBr (stereo not given)	0.0756	-3.99 (inactive)	-0.548 (inactive)	1.37 (inactive)	27 (active)	1.51	-0.0523	0.201	0.686	0.333	0.549 (inactive)	0.155	3.79 (inactive)	1.15 (inactive)	1.02 (inactive)	0.759 (inactive)	0.231	-0.772 (inactive)	0.241 (inactive)	-0.921
C#CCCCON=C1C[C@@H](O)[C@@H](O)[C@@H]2[C@@H]3C(=O)N(C(C)(C)C)C(=O)[C@@H]3CC[C@H]12	-0.19	0.0285 (inactive)	0.189 (inactive)	0.608 (inactive)	0.0692 (inactive)	0.941	0.0228	-0.309	-0.123	-0.914	0.233 (inactive)	0.571	3.84 (inactive)	0.371 (inactive)	-0.342 (inactive)	0.204 (inactive)	-0.162	-0.722 (inactive)	0.132 (inactive)	0.307
CC=CC1=C(CO)C(=O)[C@@H]2O[C@@H]2C1=O	0.189	-1.02 (inactive)	-0.36 (inactive)	0.0178 (inactive)	3.64 (inactive)	-0.842	-0.128	0.0039	-0.579	1.72	0.33 (inactive)	-0.202	-0.4 (inactive)	-0.344 (inactive)	-0.501 (inactive)	-0.267 (inactive)	-0.292	2.08 (inactive)	-0.329 (inactive)	0.846
CCOC(=O)[C@H](CC(C)C)NC(=O)CCC1CC(OC(=O)NCc2cccc3ccccc23)CC2(CCCC(COC(=O)NCCOC)O2)O1 (stereo not given in full)	0.238	-1.3 (inactive)	-0.656 (inactive)	-0.526 (inactive)	0.389 (inactive)	0.0772	0.119	-0.114	0.753	1.03	1.24 (inactive)	-0.0559	-0.137 (inactive)	0.184 (inactive)	-0.283 (inactive)	-0.196 (inactive)	0.142	1.05 (inactive)	0.96 (inactive)	-0.464
CO[C@H]1COC(=O)[C@@H](C)COC(=O)[C@H](C)NC(=O)CC=C[C@H]1C	0.0392	-0.378 (inactive)	0.371 (inactive)	-0.115 (inactive)	-0.959 (inactive)	-0.639	-0.176	1.15	0.991	1.6	-0.0819 (inactive)	-0.0186	-0.0875 (inactive)	0.725 (inactive)	0.76 (inactive)	0.403 (inactive)	-0.144	1.72 (inactive)	0.315 (inactive)	0.895
CCCNC(=O)OC[C@H]1O[C@H](c2ccccc2)C=C[C@@H]1Oc1ccc(OC)cc1	-0.0663	-0.234 (inactive)	0.404 (inactive)	0.735 (inactive)	-0.353 (inactive)	1.48	-0.0719	-0.131	0.144	0.0199	0.604 (inactive)	-0.092	0.906 (inactive)	0.141 (inactive)	-0.353 (inactive)	0.0261 (inactive)	0.136	1.35 (inactive)	-0.438 (inactive)	-1.9
CC(C)(C)N1C(=O)[C@H]2[C@H]3[C@H](O)[C@H](O)CC(=NO[C@@H]4O[C@H](CO)[C@@H](O)[C@H](O)[C@H]4O)[C@H]3CC[C@H]2C1=O	0.0479	-2.05 (inactive)	0.745 (inactive)	-0.656 (inactive)	-0.0093 (inactive)	-0.132	0.179	0.462	0.0791	0.345	-1.73 (inactive)	-0.193	5.45 (inactive)	1.46 (inactive)	1.01 (inactive)	1.24 (inactive)	-0.527	0.192 (inactive)	-0.912 (inactive)	-3.69
